ALR H2O2 inh – inhibitors of human sulfhydryl oxidase ALR; P55789; purified ALR, DTT oxidation, H2O2 HRP-luminol luminescence; inhibition, % (test concentration not listed); 3.8% of 290,000 active; AID 485317;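 active means mean replicate inhibition above about 79%, with every replicate also reaching it, limit read from the data; inconclusive means only one of the two criteria met; inactive means mean below limit and not every replicate reaching it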
PP1 inh – PP1-alpha (human) inhibition in PP5 counter-screen; P62136; 0.9% of 320,000 active; purified PP1alpha, OMFP fluorescence; inhibition, % at 6.7 µM; AID 2235;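 active means inhibition above the mean inhibition of all tested compounds plus 3 SD, computed separately for each screening campaign, cut at about 15% in these data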
Calb FLC – affects C. albicans growth with fluconazole; 0.57% of 300,000 active; growth inhibition, % (concentration not given with the values); C. albicans CaCi-2 (fluconazole-resistant clinical isolate) + fluconazole, Alamar Blue growth, 48 h; AID 1979;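 active means growth inhibition above about 58% in most replicates, limit read from the data, passing the limit was not always enough; inconclusive means exactly half the replicates above a set limit; inactive means most replicates below a set limit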;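 further: all wells also contain fluconazole at 8 µg/ml as a sub-toxic cotreatment; 0% = median of DMSO wells and 100% = median of geldanamycin control wells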
CSC inhib – cancer stem cell inhibition; cancer stem cell-like cells viability, luminescence; inhibition, % at 7.5 µM; 1.1% of 300,000 active; AID 2717; in the data active means inhibition above about 75%; inconclusive means no clear call, values can overlap the other calls; tested in HMLE shEcad cells
PP5 inh – blocks human protein phosphatase 5 activity; inhibition, % at 6.7 µM; purified PP5c, OMFP substrate fluorescence; 0.18% of 320,000 active; P53041;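 active means inhibition above the campaign's mean inhibition across all tested compounds plus 3 SD, cut at about 9.5% in these data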;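 further: 0% = DMSO only and 100% = 100 µM cantharidin control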
Target sequence (P53041 whole entry, looked up): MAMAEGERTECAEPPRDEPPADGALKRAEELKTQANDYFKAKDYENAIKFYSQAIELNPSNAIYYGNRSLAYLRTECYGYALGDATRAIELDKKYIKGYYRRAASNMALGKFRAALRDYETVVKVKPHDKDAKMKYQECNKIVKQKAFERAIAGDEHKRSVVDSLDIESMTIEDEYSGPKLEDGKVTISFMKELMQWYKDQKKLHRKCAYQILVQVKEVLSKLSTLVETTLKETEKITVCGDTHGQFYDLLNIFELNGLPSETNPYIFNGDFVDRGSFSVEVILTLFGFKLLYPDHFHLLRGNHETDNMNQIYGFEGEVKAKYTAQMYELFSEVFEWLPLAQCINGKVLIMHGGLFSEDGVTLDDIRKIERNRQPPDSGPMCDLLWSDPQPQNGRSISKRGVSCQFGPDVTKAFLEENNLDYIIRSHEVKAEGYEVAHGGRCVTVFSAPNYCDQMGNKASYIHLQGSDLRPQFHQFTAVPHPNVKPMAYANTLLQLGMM
Numbers without * were called inactive; ? = inconclusive; nt = not tested or not shown. Most compounds without a hit are left out; they make up all but 5.4% or so of the library.

SMILES | ALR H2O2 inh | PP1 inh | Calb FLC | CSC inhib | PP5 inh
Cc1c(CCOC(=O)CC23CC4CC(CC(C)(C4)C2)C3)sc[n+]1CC(=O)c1ccccc1 | 14.3 | 12.8 | -12.8 | 99.6* | 2.7
CCCCCC(=O)NNC(=O)Nc1ccccc1 | nt | 3.5 | -0.5 | -3.1 | 0.0
COc1cc(/C=C2\CCC/C(=C\c3ccc(O)c(OC)c3)C2=O)ccc1O | nt | 1.9 | -7.3 | 100.4* | 3.1
Cc1onc(-c2c(Cl)cccc2Cl)c1C(=O)NCCc1ccncc1 | -2.8 | -8.1 | 3.9 | 13.5 | 2.2
COc1cc(/C=N/Nc2ccc([N+](=O)[O-])cn2)cc(OC)c1O | 99.5* | nt | -8.2 | 12.5 | nt
CCOC(=O)C1=C(O)/C(=C/c2cn(CC(=O)NCC3CCCO3)c3ccccc23)SC1=Nc1ccc(C)cc1 (stereo not drawn) | 0.7 | 3.7 | nt | 76.0* | 0.0
O=C(CC1CCCCC1)N1CCC(c2nc(-c3ccc(S(=O)(=O)N4CCCC4)cc3)no2)CC1 | -5.7 | -0.3 | -10.2 | 42.2 | 2.3
O=C(C[n+]1ccccc1)N/N=C/c1cccs1 | -17.1 | -0.7 | 94.7* | -10.0 | 0.0
COc1cccc(NC(=O)c2ccccc2Br)c1 | -25.2 | -1.3 | -13.1 | -8.6 | -0.8
COCCn1c(SCC(=O)Nc2ccc3[nH]c(=O)[nH]c3c2)nc2ccccc21 | 91.1* | nt | nt | -14.2 | nt
C=CCNC(=O)CC1Nc2c3ccccc3nc(=S)n2C1=O (stereo not drawn) | 94.9* | -3.4 | -6.1 | 0.4 | 1.2
CCOc1ccc(Nc2nc(NCC3CCCO3)c3ccccc3n2)cc1 (stereo not drawn) | 22.4 | 2.1 | 98.9* | -15.2 | 2.9
CNc1nc2c3ccccc3n(C(C)=O)c2s1 | nt | -2.4 | -2.1 | -12.4 | -0.9
COc1cc(/C=C2/C(=N)N3C(c4ccccc4)=CSC3=NC2=O)ccc1OCC(=O)O | 99.1* | -0.1 | -8.0 | -5.3 | -0.2
CC1CCc2c(sc(/N=C/N(C)C)c2C#N)C1 (stereo not drawn) | 0.8 | 0.5 | -7.8 | -6.7 | 0.3
O=C(NCCCN1CCOCC1)c1ccc(/C=C2\Oc3ccccc3N(Cc3ccccc3F)C2=O)cc1 | nt | 2.1 | -20.0 | 43.0 | 1.8
COc1ccc(NC2CC(=O)N(c3ccccc3)C2=O)cc1 (stereo not drawn) | nt | 0.7 | -17.8 | -1.3 | 1.4
CCOC(=O)c1sc(NC(=O)c2cc(-c3ccccc3C)nc3ccccc23)c(C#N)c1C | 0.3 | -1.2 | ? | 88.7* | 0.4
O=C(CSc1ncnc2ccccc12)NCC(=O)c1ccccc1 | 96.9* | -7.5 | 9.4 | -3.8 | 0.2
CN1C(c2ccc(F)cc2)=CS/C1=C(/C#N)c1nnc(N2CCOCC2)n1-c1ccccc1 | 98.3* | -5.8 | 1.1 | 30.4 | -1.5
Cc1ccc2nc(-c3ccc(NC(=O)CSc4nc(N)cc(=O)[nH]4)cc3)sc2c1 | 45.1 | 15.7* | 3.4 | 19.5 | -2.0
COc1cccc(-c2nc(CSCC(=O)N3CCc4ccccc43)c(C)o2)c1 | 43.8 | -4.0 | -0.8 | -7.8 | 0.3
COc1ccc(S(=O)(=O)Nc2c(C(=O)O)[nH]c3ccccc23)cc1 | 91.1* | 0.9 | nt | -9.6 | 0.6
Cc1cc2c(c(=O)n1CCN(C)C)C(c1ccncc1)C(C#N)=C(N)O2 (stereo not drawn) | -5.2 | -2.2 | -3.2 | 16.0 | -3.5
CCN(CC)c1ccc(NC(=O)CN2CCN(CC(=O)Nc3ccc(OC)cc3)CC2)cc1 | ? | -4.1 | 3.5 | -14.1 | 0.8
SMILES | ALR H2O2 inh | PP1 inh | Calb FLC | CSC inhib | PP5 inh
Cn1c(=O)c2c(ncn2CC(=O)Nc2nc3ccc(F)cc3s2)n(C)c1=O | 98.8* | 0.3 | 4.6 | -3.5 | 0.2
Cc1ccc(CCC(=O)Nc2ccc([N+](=O)[O-])cc2Cl)o1 | 53.5 | -4.7 | -16.8 | -4.8 | 0.8
Cc1cc(C(F)(F)F)n2[nH]c(=O)c(N=Nc3ccccc3)c2n1 | 10.4 | 9.3 | 26.4 | 12.1 | -0.4
CCC(NC(C)C)C(O)c1ccc(O)c(O)c1 (stereo not drawn) | 92.2* | 3.8 | nt | -10.8 | 0.0
COCCSc1nnc(NC(=O)C2CCN(C(=O)c3ccco3)CC2)s1 | -2.4 | -0.6 | -2.4 | 4.6 | 1.0
CC1CC(C)C[N+](=C2C=C(N3CCCC3)CC(C)(C)C2)C1 (stereo not drawn) | nt | nt | -15.5 | nt | nt
COc1ccc(/C=N/NC(=O)c2cccc([N+](=O)[O-])c2)cc1OC | -2.8 | -4.4 | 18.3 | -4.8 | 2.2
N#C/C(=C(/O)c1ccco1)c1nc2ccccc2[nH]1 | -6.5 | 0.6 | 78.9* | -14.8 | 2.6

Screens: PubChem BioAssay, several laboratories
